# Target: GALT
# Assay: pooled miR-30 sensor sort-seq; sequence = guide strand
# Conditions: shRNA
# Also: reference of the scale not given here.
row,Sequence,sensor-assay potency score (higher = more potent)
1,TTGGTCAAGAGCTTCTTCATGA,-0.31
2,TAGCCAACCATGAATTTCCGGA,-0.189
3,TTCCTTCCTGAGTAGCTCCTGG,-0.401

# Target: GAPDH
# Assay: as above
# Conditions: shRNA
row,Sequence,sensor-assay potency score (higher = more potent)
1,TGGAACATGTAAACCATGTAGT,-0.878
2,AATTCGTTGTCATACCAGGAAA,-1.59
3,TATTGGAACATGTAAACCATGT,-0.597
4,TTGGAACATGTAAACCATGTAG,-0.273
5,TTGCTGTAGCCAAATTCGTTGT,-1.2
6,ATGAGCTTGACAAAGTGGTCGT,0.0447
7,TGTTGTCATACTTCTCATGGTT,0.0358
8,ATTGATGACAAGCTTCCCGTTC,-0.354
9,TTGACAAAGTGGTCGTTGAGGG,-0.52
10,ATTTCCATTGATGACAAGCTTC,-1.07
11,ATATTGGAACATGTAAACCATG,-1.54
12,TGAGCTTGACAAAGTGGTCGTT,0.19
13,TAGTTGAGGTCAATGAAGGGGT,-0.233
14,TTGAGGTCAATGAAGGGGTCAT,-0.473
15,AACATGTAAACCATGTAGTTGA,-0.65
16,TTGGCAGGTTTTTCTAGACGGC,-0.926
17,TTGTCATGGATGACCTTGGCCA,-0.37
18,TTTTTCTAGACGGCAGGTCAGG,-1.01
19,TAAACCATGTAGTTGAGGTCAA,0.434
20,TTGATGGCAACAATATCCACTT,-0.344
21,ATTGATGGCAACAATATCCACT,-0.562
22,TCGCTGTTGAAGTCAGAGGAGA,-1.53
23,TTCTCAGCCTTGACGGTGCCAT,-0.93
24,TTGATGACAAGCTTCCCGTTCT,0.0762

# Target: GATA4
# Assay: as above
# Conditions: shRNA
row,Sequence,sensor-assay potency score (higher = more potent)
1,TTCGTGTTGCAGAATCTCTGGC,0.947
2,GAAGTCGTCAAACATATCGAGA,-1.84
3,TCGTCAAACATATCGAGATTGG,-0.878
4,TTCTGAGAAGTCGTCAAACATA,-1.72
5,TGGAGCTTCATGTAGAGGCCGC,-0.527
6,TCGACTTCAAGTTTCTTCCCAG,0.0228
7,AACGTCTGGGACACGGAGCTGC,0.00321
8,TTGATGGGACGCATCTCCTCGC,-0.611
9,TTTATTCAGGTTCTTGGGCTTC,-0.422
10,TGACACACTCTCTGCCTTCTGA,-0.406
11,TGACGGGAGACGCATAGCCTTG,-1.75
12,TAAAACAGAATCTTGGTTCAAA,0.268
13,TTCCGCATTGCAAGAGGCCTGG,-0.334
